High-throughput results (PubChem)
Polio RdRp inh = poliovirus RNA polymerase inhibition; poliovirus polymerase elongation, fluorescence polarization; active compounds read low; AID 588519; 0.66% of 150,000 active; % elongation, % (compound at 16.7 µg/mL); in the data active = % elongation below about 90%
MbtI inh = inhibitors of Mycobacterium tuberculosis siderophore enzyme MbtI; P9WFX0; purified MbtI enzyme, fluorescence intensity read-out; inhibition, % (no concentration beside the values); 0.89% of 100,000 active; AID 493033; in the data active = inhibition mostly above about 56%, no sharp cut-off; inactive = mostly below about 77%
Target sequence (P9WFX0 whole entry, looked up): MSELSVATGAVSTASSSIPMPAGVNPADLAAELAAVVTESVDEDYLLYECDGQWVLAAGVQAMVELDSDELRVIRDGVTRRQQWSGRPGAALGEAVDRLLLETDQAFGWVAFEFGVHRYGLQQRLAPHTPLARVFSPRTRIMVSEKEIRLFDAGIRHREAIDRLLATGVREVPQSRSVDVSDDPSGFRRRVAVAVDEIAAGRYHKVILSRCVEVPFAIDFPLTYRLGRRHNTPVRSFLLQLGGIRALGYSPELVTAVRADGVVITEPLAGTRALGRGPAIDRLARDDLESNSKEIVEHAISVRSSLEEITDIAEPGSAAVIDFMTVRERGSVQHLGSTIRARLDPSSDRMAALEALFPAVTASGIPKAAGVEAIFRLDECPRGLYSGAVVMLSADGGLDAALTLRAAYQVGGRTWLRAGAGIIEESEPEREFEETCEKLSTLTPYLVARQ
MenB inh = blocks the Mycobacterium tuberculosis MenB enzyme; P9WNP5; MenB enzyme assay, absorbance read-out; inhibition, % (no concentration beside the values); 0.43% of 100,000 active; AID 540299; in the data active = inhibition above about 21%, passing the limit was not always enough
Of the large screens only hits and unclear results are named; the others gave an inactive call; ! = repeats disagree. Most compounds without a hit are left out; they make up all but 1.4% or so of the library.

CC1=C/C(=N/OC(=O)c2ccccc2)C=CC1=O	none
N#C/C(=C(/O)CSc1nc2ccccc2o1)c1nc2ccccc2[nH]1	none
Cc1ccc2c(c1Br)C(=C(C#N)C#N)C(=O)N2	Polio RdRp inh 84
C=C(C)CSc1n[nH]c(=S)s1	none
CCCN1CCCc2cc(CN)ccc21	Polio RdRp inh 26
CCOC(=O)c1cccc(NC(=O)CCCn2c(C)c3cnn(-c4ccccc4)c(=O)c3c2C)c1	none (no result: MbtI inh, MenB inh)
Cc1ccc(C(=O)C(C)OC(=O)C2=COCCO2)cc1C (configuration not stated)	Polio RdRp inh 90
Cc1nn(-c2ccccc2)cc1/C=N/n1c(-c2ccncc2)n[nH]c1=S	MbtI inh 51
CCN(CC)C(=O)c1sc(NC(=S)Nn2cnnc2)c(C(=O)OC)c1C	MbtI inh 55
C/C(=N\NC(=Nc1ccccc1)c1ccccn1)c1ccccn1	MbtI inh 65
O=C(/C=C/c1ccccc1)Oc1ccccc1	none
Cc1ccc(N(CC(=O)Nc2ccc(C)c(Cl)c2)S(=O)(=O)c2cccs2)cc1	Polio RdRp inh 89.0 (no result: MbtI inh, MenB inh)
CCC(Sc1nncn2c1cc1sccc12)C(=O)N1CCOCC1 (configuration not stated)	none
CC(C)[N+]1(C)C2CCC1CC(OC(=O)C(CO)c1ccccc1)C2 (configuration not stated)	none
O=C(O)c1ccc2[nH]c3c(c2c1)CSCC3	Polio RdRp inh 84 (no result: MbtI inh)
Nc1nc(=S)c2[nH]cnc2[nH]1	none
C=CCn1c(C)cc(C(=O)COC(=O)c2oc3ccccc3c2COC)c1C	none
CCOc1ccccc1NC(=O)C(C)Sc1nc2c(c(=O)[nH]1)CCCC2 (configuration not stated)	none (no result: MbtI inh, MenB inh)
CCOc1ccc(-c2csc(Cn3c(CN4CCN(C)CC4)nc4ccccc4c3=O)n2)cc1	Polio RdRp inh 66, MbtI inh 85
COc1ccc(C(OCC(O)CN2CCC(C(N)=O)CC2)c2ccc(OC)cc2)cc1 (configuration not stated)	none
O=C(Cc1ccccc1)Nc1sc2c(c1C(=O)Nc1ccccc1)CCCCC2	none (no result: MbtI inh, MenB inh)
CSc1nc2c(=S)[nH]c(=S)[nH]c2s1	Polio RdRp inh 82, MbtI inh 55
O=C1COc2ccc(-c3csc(-n4nccc4C(F)(F)F)n3)cc2N1	Polio RdRp inh 87
COc1ccc(-c2cc3nccc(-c4cc(Cl)c(C)cc4O)n3n2)cc1	Polio RdRp inh 86 (no result: MbtI inh, MenB inh)
COC(=O)Nc1sc(C)cc1C(=O)OC	none
N=C(N)c1cccc(NC(=O)Nc2cccc(C(=N)N)c2)c1	Polio RdRp inh 88 (no result: MbtI inh)
COc1ccc(-c2cc(-c3ccccc3)c(C#N)c(SCC(O)CS(=O)(=O)Cc3ccccc3)n2)cc1 (configuration not stated)	none (no result: MbtI inh, MenB inh)
CCN(CC)c1ccc(C=C2C(=O)OC3(CCCC3)OC2=O)cc1	MbtI inh 72
COc1ccc(Cl)cc1NC1=NC2CS(=O)(=O)CC2S1 (configuration not stated)	MbtI inh 63
COc1ccc(NC(=O)c2cc(=O)c3ccc(C)cc3o2)cc1	none
Cc1cccn(Cc2c(Cl)cccc2Cl)c1=O	none
O=C(Oc1ccccc1-c1nnco1)c1ccc(C(F)(F)F)cc1	none
S=c1cc(-c2ccccc2)[nH]c(=S)[nH]1	MbtI inh 86
Cc1cc(C)c(S(=O)(=O)NCC(c2ccco2)S(=O)(=O)c2cccs2)c(C)c1 (configuration not stated)	none (no result: MbtI inh, MenB inh)
COc1cccc(OC)c1C(=O)ON=C1C=CC(=O)C=C1	MbtI inh 82.7
CCN(CC)S(=O)(=O)c1ccc(C(=O)NCCc2c[nH]c3ccccc23)cc1	none (no result: MenB inh)
CCc1ccc2[nH]c3nc(=S)[nH]nc3c2c1	none
CCc1c(C)sc(NC(=O)c2noc3c2CC(C(C)(C)C)CC3)c1C#N (configuration not stated)	none
COc1ccc(/C=C2\SC(=O)N(c3c(C)n(C)n(-c4ccccc4)c3=O)C2=O)cc1OC	Polio RdRp inh 81, MbtI inh 87
CCSc1nc2c([nH]1)c(=N)ncn2Cc1ccccc1	none (no result: Polio RdRp inh, MenB inh)
Cc1ccc(C)n1-c1n[nH]c(=S)s1	none
Clc1c2ccccc2c(/C=N/n2cnnc2)c2ccccc12	none (no result: MenB inh)
O=C(CSc1nnc(-c2cc3ccccc3[nH]2)n1-c1ccccc1)NC1CCS(=O)(=O)C1 (configuration not stated)	none
C=CCN(C(=O)CSc1nnc(CC)n2c1cc1oc(C)cc12)c1ccccc1	MenB inh 45
COC(=O)c1ccccc1-c1cc(C)no1	none
Cc1cccc(N=C2SCC(=O)N2c2cccc(C)c2)c1	none
c1ccc(NCc2cccnc2)cc1	none
COc1ccccc1C(N)=S	none
O=C(CC(=O)NCC1CCCO1)NCC1CCCO1 (configuration not stated)	none (no result: MenB inh)
CCc1ccc(C2CC(=O)N3CN(c4ccccc4)CSC3=C2C#N)cc1 (configuration not stated)	none
COCCN1C(=O)c2ccccc2C1=O	none
O=S1OCC(COc2cccc3ccccc23)O1 (configuration not stated)	Polio RdRp inh 76 (no result: MbtI inh)
CN=C1SC(CC(=O)Nc2ccccc2)C(=O)N1C (configuration not stated)	none (no result: Polio RdRp inh)
c1ccc(-c2nnc3sc(-c4ccc5c(c4)OCO5)nn23)cc1	none
N#Cc1ccc(C(=O)OCC(=O)Nc2ccc(N3CCCCC3)cc2)cc1	none
O=C1C=CC(=O)N1c1ccc(N2CCOCC2)cc1	MbtI inh 93
CCn1nnc2sc(-c3ccccc3)cc2c1=O	none
O=C1COc2ccccc2N1Cc1ccc(OC(F)(F)F)cc1	none
N#CCOC(=O)c1sc2ccccc2c1Cl	none
CNC(=O)CSc1nnc(-c2ccco2)n1CC1CCCO1 (configuration not stated)	MenB inh 43
CCOc1ccc(NC(=O)N2CCC(CN3CCC(C)CC3)CC2)cc1	none (no result: MbtI inh, MenB inh)
CN(C)C(=S)SSC(=S)N(C)C	MbtI inh 86.6
Cc1nc2c(C(=O)Nc3ccc(N4CCC(O)CC4)cc3)snc2c(=O)[nH]1	none
COc1cccc(C2CC(=O)N3CN(C4CCCCC4)CSC3=C2C#N)c1 (configuration not stated)	Polio RdRp inh 77 (no result: MbtI inh, MenB inh)
S=C(NCCN1CCOCC1)NCc1ccc2c(c1)OCO2	none
CCCCCCN1C(=O)NC(c2ccccc2)C1=O (configuration not stated)	none
Fc1ccc(C(c2nnnn2Cc2ccccc2)N2CCSCC2)cc1 (configuration not stated)	none
CC(C)(C)n1ncc(C(=O)O)c1C1CCNCC1	none
N#CC1=C2SCN(CCCc3ccccc3)CN2C(=O)CC1c1ccc(Cl)cc1 (configuration not stated)	none
C=CCOc1ccc(CNn2cn[nH]c2=S)cc1	none
COC(=O)c1sc(NC(=O)COc2ccc(OC)cc2)c(C#N)c1C	Polio RdRp inh 83 (no result: MbtI inh)
CCOC(=O)c1cc(C(=O)OCC)n(C)n1	none (no result: MbtI inh)
CN1/C(=C\C(=O)COC(=O)c2ccccc2)C(C)(C)c2ccccc21	none (no result: MenB inh)
S=c1[nH]nc(-c2ccncc2)n1-c1ccc2c(c1)OCO2	MbtI inh 62
CC1=CC(c2ccccc2)=C(C#N)C(=S)C1CC(=O)c1cccs1 (configuration not stated)	Polio RdRp inh 85 (no result: MbtI inh)
CC(=NC1CCCCC1)c1sc2ccccc2c1O	none
Nc1ccc2nc(CCCO)[nH]c2c1	Polio RdRp inh 54
COC(=O)c1ccsc1NC(=O)c1cccc(C)c1	none
COc1ccc(-c2n[nH]c(=S)n2/N=C/c2c(C)nn(-c3ccccc3)c2C)cc1OC	none
COc1ccc(OC)c(S(=O)(=O)c2ccc(C)cc2)c1	none
COc1ccc(NC(=O)COc2ncnc3sccc23)cc1	none
Cc1ccc(C)c2[nH]c(=O)c(C3NC(=O)c4ccccc4N3)cc12 (configuration not stated)	MenB inh 42
Cc1cc(C)cc(NC(=O)c2sc3nc[nH]c(=O)c3c2C)c1	none (no result: MbtI inh, MenB inh)
CCO/C=C1\C(=O)N(C)C(=O)c2ccccc21	Polio RdRp inh 10 (no result: MenB inh)
